In PubChem BioAssay (Tox21) one finds activation and outcome data, which are given here for 40 compounds.

Records with an inconclusive call do not appear. Calls of active or inactive are those of the source. Calls follow the shape of the dose curve; as a rule, active = well fitted activation curve with a large enough effect in the signal ratio in the repeat runs (not every such curve was filed as active); inconclusive = weak or mixed curves, or effect the other way; inactive = flat fitted curve, though single readings scatter; the % refers to the signal ratio.
% is scaled to controls: 0 for no effect and ±100 for the full control effect.

This test in a line: qHTS assay to identify small molecule agonists of the endoplasmic reticulum stress response signaling pathway (AID 1159516). Conditions: ESRE-bla HeLa, ER stress beta-lactamase reporter, 5 h; series mostly up to 61 µM. The source says: National Center for Advancing Translational Sciences [NCATS]
NIH Chemical Genomics Center [NCGC]
U.S. Environmental Protection Agency [EPA]
National Institutes of Environmental Health Sciences [NIEHS]
National Toxicology Program [NTP]
U.S. Food and Drug Administration [FDA]
Endoplasmic Reticulum (ER) plays an important role in cellular signaling, protein folding/maturation, stress response, lipid biosynthesis, calcium storage and release etc. Under stress conditions, proteins in ER misfold or unfold, and leading to the expression of ER stress responsive genes. ER stress has been associated with a variety of pathophysiological conditions such as cancer, inflammation, neurodegenerative diseases, diabetes, ischemic heart disease etc. To identify the compounds that induce ER stress response, an ER stress reporter cell line, CellSensor ESRE-bla HeLa (Life Technologies, Carlsbad, CA) containing a beta-lactamase reporter gene under control of the Endoplasmic reticulum Stress Response Element (ESRE) was used to screen Tox21 10K compound library.
Tox21 Assay Protocol Summary:
ESRE-bla HeLa cells were dispensed at 1,500 cells/6 uL of assay medium per well into black wall/clear-bottom 1536-well plates using a Multidrop Combi (ThermoFisher Scientific, Waltham, MA) dispenser. After the assay plates were incubated at 37 C and 5% CO2 for an overnight, 23 nL of compounds dissolved in DMSO, positive controls or DMSO only was transferred to the assay plate by a Pintool station (Kalypsys, San Diego, CA). The assay plates were incubated at 37 C and 5% CO2 for 5 hr. One uL of LiveBLAzer B/G FRET substrate (Life Technologies) was added using a Flying Reagent Dispenser (Aurora Discovery, San Diego, CA) and the plates were incubated at room temperature for 2 hr. Fluorescence intensity (405 nm excitation, 460 nm and 530 nm emissions) was measured using an Envision plate reader (PerkinElmer, Shelton, CT).
In general terms: qHTS replaces the single test concentration by a dilution series.
In the case of `CN1CCN(CC(=O)N2c3ccccc3C(=O)Nc3cccnc32)CC1`, the activation was -0.546% [at 6.95 µM] (inactive). With `Nc1ncnc(Nc2ccccc2)n1`, the call was inactive.

Consider `Cc1cc(C(C)(C)C)c(O)c(C)c1CC1=NCCN1`, for which the call was inactive. Take `CCC(C=O)CC`: the call was inactive. Turning to `COc1cc(NS(=O)(=O)c2ccc(N)cc2)nc(OC)n1`, the compound was classed as inactive.

Consider `O=C(OCc1ccccc1)C(=O)OCc1ccccc1`, for which the compound was classed as inactive. Still for that read-out and setting: the entry for `CCCCC(CC)COCCO` (stereo not given) is “inactive”. For `COc1ccc(-c2cc(=O)c3c(O)cc(O[C@@H]4O[C@H](CO[C@@H]5O[C@@H](C)[C@H](O)[C@@H](O)[C@H]5O)[C@@H](O)[C@H](O)[C@H]4O)cc3o2)cc1O`, the compound was classed as inactive. For `O=C(O)Cc1ccc(Cl)cc1Cl`, the outcome was inactive. Take `CCO[Si](CCCS)(OCC)OCC`: the call was inactive. With `CCCCCCCCC1CCC(=O)O1` (stereo not given), the outcome was inactive. Still for that read-out and setting: the entry for `Cc1cc2cc3c(C)cc(=O)oc3c(C)c2o1` is “inactive”; for `COc1cc(C(=S)N2CCOCC2)cc(OC)c1OC` it is “inactive”; for `NS(=O)(=O)c1ccc(NC(=O)CCC(=O)O)cc1` it is “inactive”. `CCN(CC)CC(=O)Nc1c(C)cccc1C`: the compound was classed as inactive. The same measure, in the same setting: the entry for `CC(=C(CCOC(=O)C(C)C)SSC(CCOC(=O)C(C)C)=C(C)N(C=O)Cc1cnc(C)nc1N)N(C=O)Cc1cnc(C)nc1N` is “inactive”; for `Brc1ccc(-c2ccccc2)cc1` it is “inactive”.

In the case of `CCCCCCCCCCl`, the call was inactive. `COc1ccc(S(=O)(=O)N2c3ccc(Cl)cc3[C@@](O)(c3ccccc3Cl)[C@H]2C(=O)N2CCC[C@@H]2C(N)=O)cc1OC`: the call was inactive. Still for that read-out and setting: the entry for `CN1C(C)(C)CCCC1(C)C` is “inactive”; for `CC(=O)OC(C)OC(=O)C(C)c1ccc(-c2ccccc2)c(F)c1` (stereo not given) it is “inactive”.

Regarding `O=S(O)(O)=S`, the activation was 0.601% [at 6.95 µM] (inactive). For `NC(CO)C(=O)NNCc1ccc(O)c(O)c1O` (stereo not given), the result was inactive. The same measure, in the same setting: the same measure for `CC(=O)c1sc(C)nc1C`: “inactive”; for `CCOC(=O)c1ncn2c1CN(C)C(=O)c1cc(F)ccc1-2`: “inactive”; for `N[C@@H](CCC(=O)N[C@@H](CS)C(=O)NCC(=O)O)C(=O)O`: “inactive”. For `CCCCCCCCCCCCCC`, the outcome was inactive.

On to `CCOCCOCCOCC`, for which the compound was called inactive. For `COc1nccnc1NS(=O)(=O)c1ccc(N)cc1`, the compound was called inactive. The same measure, in the same setting: the same measure for `CCOc1cc([N+](=O)[O-])c(OCC)cc1N1CCOCC1`: “inactive”. As for `Cc1ccccc1C(=O)Nc1ccc(C(=O)N2CCCC(N(C)C)c3ccccc32)cc1` (stereo not given), the result was inactive. Turning to `CC(C)C(=O)OCCc1ccccc1`, the call was inactive. As to `CCCOC(=O)C(C)O` (stereo not given), the compound was classed as inactive.

Take `N[C@@H](COP(=O)(O)O)C(=O)O`: the result was inactive.

For the compound `Cc1c(I)c(=O)n(-c2ccccc2)n1C`, the compound was classed as inactive. Turning to `Nc1nnc(-c2cccc(Cl)c2Cl)c(N)n1`, the call was inactive. On the same count and under the same terms, the same measure for `CCCCCCCCSCC`: “inactive”. Same read-out and setting: the entry for `CC1=CCC(C(C)C)=CC1` is “inactive”; for `O=C(Nc1ccc(Cl)c(Cl)c1)C1CC1` it is “inactive”. For the compound `CC(CO)c1ccccc1` (stereo not given), the call was inactive.
